A selection: hits, their analogues and other compounds. The true share with any hit is near 7.2%.
NIH3T3 tox: NIH 3T3 cell cytotoxicity; NIH 3T3 viability, CellTiter-Glo ATP luminescence, 48-72 h; Potency, µM (highest dose often 96.7 µM), usual class: inhibitors; 94,000 tested, 4.3% active; also: nearly all actives have a fitted effect of over 55% in size
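Cytotoxicity was measured by CellTiter-Glo ATP luminescence after 48 or 72 h compound exposure at 37 °C. Mouse NIH 3T3 fibroblasts were seeded at 400 cells/well and dosed by 23 nL pin transfer.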
HEK cytotox: HEK 293 cell cytotoxicity; HEK 293 viability, ATP luminescence (CellTiter-Glo), 48-72 h; Potency, µM (doses to about 115 µM), hits mostly inhibitors; 94,000 tested, 6.6% active; also: nearly all actives have a fitted effect of over 60% in size
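HEK 293 cells at 250 cells/well were exposed to compounds by pintool transfer for 48 or 72 hr at 37 degree Celsius, 5% CO2. Viability was read as ATP-coupled luminescence with CellTiter-Glo after 10 min at room temperature.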
SNCA expr inh: inhibitors of alpha-synuclein (SNCA) gene expression. HEK-293 SNCA-luciferase knock-in, luminescence, 24 h. Potency, µM (titrated, usually from 57.2 µM), actives largely listed as inhibitors. 140,000 tested, 0.17% active. AID 1671194; also: nearly all actives have a fitted effect of over 45% in size
FLuc inh: blocks purified firefly luciferase enzyme activity; 76,000 tested, 2.5% active; Potency, µM (top dose mostly 115 µM), usual class: inhibitors; purified P. pyralis luciferase, luminescence, biochemical; also: nearly all actives have a fitted effect of over 65% in size
Target sequence (P08659 whole entry, looked up): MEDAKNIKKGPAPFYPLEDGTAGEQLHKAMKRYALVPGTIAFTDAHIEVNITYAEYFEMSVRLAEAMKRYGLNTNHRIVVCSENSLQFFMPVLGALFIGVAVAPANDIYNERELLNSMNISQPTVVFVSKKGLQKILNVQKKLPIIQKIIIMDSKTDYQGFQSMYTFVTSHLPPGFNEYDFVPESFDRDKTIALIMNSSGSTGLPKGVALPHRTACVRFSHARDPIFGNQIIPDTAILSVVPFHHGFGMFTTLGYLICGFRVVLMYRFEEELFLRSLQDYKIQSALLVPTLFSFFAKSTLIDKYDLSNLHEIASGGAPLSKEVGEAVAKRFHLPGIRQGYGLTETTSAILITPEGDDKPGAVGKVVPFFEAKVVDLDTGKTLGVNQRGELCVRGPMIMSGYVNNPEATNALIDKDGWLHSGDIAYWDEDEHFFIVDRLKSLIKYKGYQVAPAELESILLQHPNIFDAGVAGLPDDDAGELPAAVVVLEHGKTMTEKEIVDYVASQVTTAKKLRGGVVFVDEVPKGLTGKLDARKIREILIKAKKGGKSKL
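Luminescence read by CCD imager after adding enzyme (10nM final) to wells holding compound, titrated in qHTS. Substrates 10uM each D-luciferin and ATP; buffer 50mM Tris acetate pH 7.5, 10mM Mg acetate, Tween-20, BSA.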
HEK293 viab: counter-screen for SNCA expression inhibitors: cell viability; HEK-293-SNCA-luc viability, GF-AFC fluorescence, 24 h; Potency, µM (top dose mostly 57.1 µM), hits mostly cytotoxic; 150,000 tested, 0.12% active; AID 1671193; also: nearly all actives have a fitted effect of over 30% in size
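HEK-293-SNCA-luc cells (1500/well) plated 24 h, then exposed 24 h to a dilution series; GF-AFC added 30 min at 37C, fluorescence 405/540 nm; normalised to medium-only and DMSO wells, Hill fit.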
NPR1 antag: blocks ANP-stimulated signaling of human Npr1 receptor | P16066 | HEK293 hNpr1 GloSensor cGMP, ANP-stimulated luminescence | Potency, µM (doses to about 46.3 µM), usual class: inhibitors | 76,000 tested, 1.6% active | AID 1347048; calls by dose curve; also: nearly all actives have a fitted effect of over 60% in size
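HEK293 cells stably expressing human Npr1 and cGMP GloSensor pGS-40F, loaded 2 h with 2% GloSensor reagent, given compound 30 min at room temperature. Luminescence read before and 20 min after 0.1 nM hNppA.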
NPR1 antag cnf: hNpr1 antagonism, confirmation assay. shares compounds with NPR1 antag. Potency, µM (top dose mostly 57.6 µM), usual class: inhibitors. 1,400 tested, 76% active. HEK293 hNpr1 cGMP GloSensor luminescence, ANP-stimulated; calls by dose curve; also: nearly all actives have a fitted effect of over 70% in size
Npr2 selectivity: selectivity test of Npr1 antagonists against human Npr2; 1,400 tested, 67% active; Potency, µM (top dose mostly 57.6 µM), usual class: inhibitors; shares compounds with NPR1 antag; HEK293 hNpr2 GloSensor cGMP luminescence, CNP-stimulated; calls by dose curve; also: nearly all actives have a fitted effect of over 70% in size
FLuc inh counter: FLuc enzyme inhibition, Npr1 counter-screen; shares compounds with NPR1 antag; purified FLuc enzyme, luminescence, Km substrate; Potency, µM (series often up to 57.6 µM), actives largely listed as inhibitors; 1,400 tested, 0.7% active; AID 1347047
GloSensor ctrl: reduces cGMP signal in GloSensor control cells; shares compounds with NPR1 antag; HEK293 GloSensor cGMP, SNP-stimulated, luminescence; Potency, µM (highest dose often 57.6 µM), usual class: inhibitors; 1,400 tested, 69% active; AID 1347051; calls by dose curve; also: nearly all actives have a fitted effect of over 70% in size
Hits are given with their value; [ ] = another dose, or the depositor's remark. Unless noted, calls follow the shape of the dose curve; as a rule, active = well fitted curve in the direction sought with a large enough effect; inconclusive = small, poorly fitted or top-dose-only effect, or another doubt; inactive = no such curve, though single readings can be large; an effect the other way counts as inactive or inconclusive.

O=C(NCc1nnc2n1C(C(=O)NCc1ccc(F)cc1)CC2)c1cccnc1 (configuration not stated) was read as NIH3T3 tox inactive, HEK cytotox inactive, SNCA expr inh inactive and HEK293 viab inactive.
Screening CCOC(=O)C1=C(C)N=C2SC=C(CC(=O)NCc3ccco3)N2C1c1ccccc1Cl (configuration not stated) returned NIH3T3 tox inactive, HEK cytotox inconclusive, SNCA expr inh inconclusive, FLuc inh inactive, HEK293 viab inactive, NPR1 antag 11.2µM, NPR1 antag cnf inconclusive, Npr2 selectivity inconclusive, FLuc inh counter inactive and GloSensor ctrl inactive.
Cc1cccc(N2CCN(C(=O)CC3CCCCN(Cc4ccccc4)C3=O)CC2)c1 (configuration not stated) was read as NIH3T3 tox inconclusive, HEK cytotox inconclusive, SNCA expr inh inactive, FLuc inh inactive, HEK293 viab inactive, NPR1 antag 12.6µM, NPR1 antag cnf 19.3µM, Npr2 selectivity 21.7µM, FLuc inh counter inactive and GloSensor ctrl 21.7µM.
CCOc1ccc(NC(=O)C2CCN(C(=O)c3nnn4c3COC(c3ccc(C)cc3)C4)CC2)cc1 (configuration not stated) was read as NIH3T3 tox inactive, HEK cytotox inactive, SNCA expr inh inactive, FLuc inh inconclusive, HEK293 viab inactive and NPR1 antag inactive.
Screening O=C(Nc1ccc(Cl)cc1)N1Cc2[nH]cnc2C[C@H]1c1nc(-c2ccccc2)no1 returned NIH3T3 tox 32µM, HEK cytotox 79µM, SNCA expr inh inactive, FLuc inh inactive, HEK293 viab inactive, NPR1 antag inactive, NPR1 antag cnf inconclusive, Npr2 selectivity inconclusive, FLuc inh counter inconclusive and GloSensor ctrl inactive.
Screening c1ccc(CNC[C@H]2COCc3nc4ccccc4n32)cc1 returned NIH3T3 tox inconclusive, HEK cytotox inconclusive, SNCA expr inh inactive, FLuc inh inactive, HEK293 viab inactive, NPR1 antag 22µM, NPR1 antag cnf 35µM, Npr2 selectivity 31µM, FLuc inh counter inactive and GloSensor ctrl 28µM.
For C1=C(c2cc(-c3cccc(N4CCOCC4)c3)cn3cncc23)CCOC1 the results were NIH3T3 tox inconclusive, HEK cytotox inconclusive, SNCA expr inh inactive, FLuc inh inactive, HEK293 viab inactive and NPR1 antag inactive.
Screening CCCOc1ccccc1C(=O)N1CCc2onc(-c3ccccc3)c2C1 returned NIH3T3 tox inconclusive, HEK cytotox inconclusive, SNCA expr inh inactive, FLuc inh inactive, HEK293 viab inactive, NPR1 antag inconclusive, NPR1 antag cnf inconclusive, Npr2 selectivity inconclusive, FLuc inh counter inactive and GloSensor ctrl inactive.
Screening COc1cccc(-c2noc(CC3CCN(C(=O)c4ccccc4)CC3)n2)c1 returned NIH3T3 tox inconclusive, HEK cytotox 39.8µM, SNCA expr inh inactive, FLuc inh inactive, HEK293 viab inactive, NPR1 antag 7.94µM, NPR1 antag cnf 9.68µM, Npr2 selectivity 10.9µM, FLuc inh counter inactive and GloSensor ctrl 9.68µM.
`COc1ccc(C(=O)N2CCCCC2c2nc(CCOCC3CCOCC3)no2)cc1F` (configuration not stated) gave NIH3T3 tox inconclusive, HEK cytotox inconclusive, SNCA expr inh inactive, FLuc inh inactive, HEK293 viab inactive[12.5 µM] and NPR1 antag inactive.
For COc1cccc(-c2noc(CC3CCN(C(=O)c4cccc(Cl)c4)CC3)n2)c1 the results were NIH3T3 tox inconclusive, HEK cytotox inconclusive, SNCA expr inh inconclusive, FLuc inh inactive, HEK293 viab inactive, NPR1 antag 8.91µM, NPR1 antag cnf 7.69µM, Npr2 selectivity 10.9µM, FLuc inh counter inactive and GloSensor ctrl 7.69µM.
For Cn1nccc1CN1CCn2c(nn(-c3ccc(C(F)(F)F)cc3)c2=O)C1 the results were NIH3T3 tox inconclusive, HEK cytotox inconclusive, SNCA expr inh inconclusive, HEK293 viab inactive, NPR1 antag cnf inconclusive, Npr2 selectivity inconclusive, FLuc inh counter inactive and GloSensor ctrl inconclusive.
`CN(C)c1ccc(C(=O)NCC2CCN(c3cc(-c4ccc(F)cc4)[nH]n3)CC2)cc1` gave NIH3T3 tox inconclusive, HEK cytotox inconclusive, SNCA expr inh inactive, FLuc inh inconclusive, HEK293 viab inactive and NPR1 antag inactive.
CN(C)c1ccc(CN[C@H]2CO[C@H]3[C@@H]2OC[C@H]3OC(=O)Nc2ccc(Oc3ccccc3)cc2)cc1 was read as NIH3T3 tox inconclusive, HEK cytotox inconclusive, SNCA expr inh inconclusive, FLuc inh inactive, HEK293 viab inactive, NPR1 antag inconclusive, NPR1 antag cnf inconclusive, Npr2 selectivity inconclusive, FLuc inh counter inactive and GloSensor ctrl 22µM.
For COc1ccc(-c2nccn3cc(C(=O)NCc4ccc(OC)c(OC)c4)nc23)cc1 the results were NIH3T3 tox inactive, HEK cytotox inconclusive, SNCA expr inh inconclusive, FLuc inh inactive, HEK293 viab inactive, NPR1 antag 13µM, NPR1 antag cnf 19µM, Npr2 selectivity 15µM, FLuc inh counter inactive and GloSensor ctrl inactive.
Screening CCn1cc(CN2CC(Oc3ccc(-c4noc(-c5cccnc5)n4)cc3)C2)cn1 returned NIH3T3 tox inconclusive, HEK cytotox inconclusive, SNCA expr inh inactive, FLuc inh inactive, HEK293 viab inactive and NPR1 antag inactive.
Screening COc1ccc(CN2CCCn3nc(C)c(-c4ccccc4Oc4ccccc4)c32)cc1O returned NIH3T3 tox 11.2µM, HEK cytotox 20µM, SNCA expr inh 6.31µM, FLuc inh inactive, HEK293 viab inconclusive, NPR1 antag 2.51µM, NPR1 antag cnf 21.7µM, Npr2 selectivity 21.7µM, FLuc inh counter inactive and GloSensor ctrl 4.85µM.
For COc1ccc(C2(O)CCC(N3CC[C@@H](NC(=O)CNC(=O)c4cccc(C(F)(F)F)c4)C3)CC2)cn1 (some centres not stated) the results were HEK293 viab inactive.
`O=C(CNC(=O)c1ccc(-c2cccc(C(F)(F)F)c2)cc1)NCCc1ccc(Cl)cc1` gave NIH3T3 tox inactive, HEK cytotox inactive, SNCA expr inh inactive and HEK293 viab inactive[12.5 µM].

Screening results deposited in PubChem by National Center for Advancing Translational Sciences (NCATS).
